Shown are actives, neighbours in structure and some others; about 21% of the full set was active somewhere.
Pf growth 96h – Primary qHTS for delayed death inhibitors of the malarial parasite plastid, 96 hour incubation; P. falciparum luciferase reporter growth, 96 h; Potency, µM (doses to about 28.7 µM), hits mostly inhibitors; 320,000 tested, 6.9% active; active = well fitted inhibition curve with a large enough effect; inconclusive = small, poorly fitted or top-dose-only effect, or another doubt; inactive = no such curve, though single readings can be large or run the other way
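Two-generation exposure (96 h) targets delayed-death phenotype. Reporter parasites carrying integrated firefly luciferase, in red cells at 2% hematocrit and 0.05% parasitemia final, kept at 37 C, 5% CO2; luminescence loss indicates inhibition.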
NS1 inh – qHTS Assay for Inhibitors of Influenza NS1 Protein Function. Potency, µM (titrated, usually from 46.1 µM). 270,000 tested, 0.4% active; also: actives are rising curves; nearly all actives have a fitted effect of over 50% in size
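Read-out: OD600 growth recovery of NS1-expressing budding yeast. Cells grown overnight at 30C in -URA glucose medium, washed, resuspended and diluted 1:100 in 2% galactose assay medium, pH 6.0. Same strain lacking NS1 served as positive control.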
SARS PLpro yeast – qHTS of Yeast-based Assay for SARS-CoV PLP; Potency, µM (titrated, usually from 32.9 µM), most hits filed as activators; 330,000 tested, 0.19% active; AID 485353, 2010; S. cerevisiae expressing SARS-CoV PLpro, growth rescue; also: nearly all actives have a fitted effect of over 55% in size
Shiga toxin inh – A qHTS for Small Molecule Inhibitors of Shiga Toxin; Vero cells, Shiga toxin protein synthesis inhibition reporter; inhibition, % at 38.7 µM; 290,000 tested, 9.2% active; in the data active = inhibition mostly above about 28%, no sharp cut-off; inactive = mostly below about 43%
Pf growth 48h – Primary qHTS for delayed death inhibitors of the malarial parasite plastid, 48 hour incubation; P. falciparum luciferase growth in erythrocytes, 48 h; Potency, µM (titrated, usually from 28.7 µM), most hits filed as inhibitors; 310,000 tested, 5.9% active; AID 504832, 2011; active = well fitted inhibition curve with a large enough effect; inconclusive = small, poorly fitted or top-dose-only effect, or another doubt; inactive = no such curve, though single readings can be large or run the other way
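Read-out is firefly luciferase luminescence from an integrated reporter in P. falciparum, so falling signal marks reduced parasite growth. Infected erythrocytes were at 2% hematocrit and 0.1% parasitemia (final) in Albumax-supplemented RPMI 1640.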
CHX counter – Cycloheximide Counterscreen for Small Molecule Inhibitors of Shiga Toxin; cell reporter, cycloheximide protein synthesis inhibition counterscreen; max response, %; 300,000 tested, 12% active; AID 2314, 2010; in the data active = max response mostly above about 13%, no sharp cut-off; inactive = mostly below about 14%; also: read at 38.3 µM for the half of the compounds with a filed dose
Large screens that a line does not name were inactive. Unless noted, calls follow the shape of the full dose curve.

O=C1CNC(=S)N1c1nc2ccccc2s1	Pf growth 96h inconclusive, Shiga toxin inh 82.3, CHX counter 28.8
O=C(CN1C(=O)NC2(CCCCC2)C1=O)Oc1ccc2ccc(=O)oc2c1	none (no result: NS1 inh, Shiga toxin inh, CHX counter)
COC(=O)C1=C(C)N(Cc2ccccc2)C(=NCC(C)C)N[C@H]1c1cccc(C(F)(F)F)c1	none (no result: Pf growth 96h, NS1 inh, Shiga toxin inh, Pf growth 48h, CHX counter)
COc1ccc(-c2csc3ncnc(N4CCN(S(=O)(=O)c5cccc(Br)c5)CC4)c23)cc1	Pf growth 96h inconclusive, Pf growth 48h inconclusive (no result: NS1 inh, Shiga toxin inh, CHX counter)
CCOC(=O)c1cnc(SCc2cccc(C)c2)nc1N	Shiga toxin inh 54, CHX counter 53
CCn1c(Cc2ccccc2)nnc1SCC(=O)Nc1ccccc1N1CCOCC1	Pf growth 96h 3.3µM, Pf growth 48h inconclusive
O=C(NCc1ccc(OC(F)(F)F)cc1)C1CCC(=O)N(C2CC2)C1 (stereo not given)	none
C=CC[C@H](CC(=O)OC(C)(C)C)C(=O)OC[C@H]1CCCN1C(=O)[C@@H](CC=C)CC(=O)N(CCO)Cc1ccccc1	none (no result: Pf growth 96h, NS1 inh, Shiga toxin inh, Pf growth 48h, CHX counter)
Cc1oc2c(CN3CCCCC3)c(O)ccc2c(=O)c1-c1ccc(Br)cc1	Pf growth 96h 1.2µM, Pf growth 48h inconclusive
CSc1nncc(-c2ccc(F)cc2)n1	Pf growth 96h inconclusive, Pf growth 48h inconclusive, CHX counter 14
Cc1nc2sc3c(=O)[nH]nnc3c2c(C)c1Br	none
CN1/C(=C\C=Nc2cc(S(=O)(=O)N3CCOCC3)ccc2N2CCOCC2)C(C)(C)c2ccccc21	Pf growth 96h 8.3µM
Cc1ccc(/C=N/NC(=O)c2ccco2)cc1	Shiga toxin inh 37.2, CHX counter 45.3
CCOc1ccc(NC(=O)Cn2nnc(-c3ccccc3NC(=O)c3cccs3)n2)cc1	Pf growth 96h inconclusive (no result: Pf growth 48h)
c1ccc(N2CCN(c3cnc4ccccc4n3)CC2)cc1	Shiga toxin inh 146, CHX counter 62 (no result: Pf growth 48h)
CCc1cccc(C)c1NC(=O)C1C2CCC(O2)C1C(=O)O (stereo not given)	Pf growth 96h inconclusive
CCOC(=O)CSc1nc2cc(OCC)ccc2cc1C#N	Shiga toxin inh 88, CHX counter 65 (no result: Pf growth 96h)
Nc1nnc(/C=C/c2ccccc2Cl)s1	Shiga toxin inh 46.9, CHX counter 36.4
Cc1cc(=O)n(C2CCS(=O)(=O)C2)[nH]1 (stereo not given)	none
Cc1ccc(NC(=O)C(C)c2ccc([N+](=O)[O-])cc2)cc1Cl (stereo not given)	Pf growth 96h inconclusive, Pf growth 48h inconclusive
Cc1nc2ccccc2c(=O)n1-c1ccc(NS(=O)(=O)c2cc(F)ccc2F)cc1	Pf growth 48h inconclusive (no result: NS1 inh, Shiga toxin inh, CHX counter)
COc1cccc(/C=C/C(=O)Nc2cccc(C(C)=O)c2)c1OC	Shiga toxin inh 75, CHX counter 49 (no result: NS1 inh)
Cc1ccc(NC(=O)CN(C)C(=O)CCC(=O)c2cccs2)cc1	none
Oc1ccc(/C=N/N=C(c2ccccc2)c2ccccc2)c(O)c1O	Pf growth 96h inconclusive, Pf growth 48h inconclusive, CHX counter 18
Cc1ccc(CSCc2nc3ccccc3[nH]2)cc1	Pf growth 96h inconclusive, Shiga toxin inh 66.2, CHX counter 39.3 (no result: NS1 inh)
COc1ccc(N(C(=O)c2ccco2)S(=O)(=O)c2cc(OC)ccc2OC)cc1	Pf growth 48h inconclusive (no result: Pf growth 96h)
CC(C)(C)C1c2[nH]c3ccccc3c2CCN1CCCn1cccn1 (stereo not given)	Pf growth 96h 5.9µM, Pf growth 48h inconclusive
Cc1ccc(O)c(CNc2ccccn2)c1	Shiga toxin inh 101
Cc1cccc(C2(c3cccc(C)c3)CC2C(=O)Nc2ccc([N+](=O)[O-])cc2O)c1 (stereo not given)	Pf growth 96h inconclusive, Pf growth 48h 2.1µM
Nc1c(C(=O)N2CCOCC2)sc2nc3c(cc12)CCCC3	CHX counter 18
c1ccc(CCNc2nnnn2-c2ccccc2)cc1	CHX counter 23.9
CSCC[C@H](NC(=O)[C@H](CC(C)C)NC(=O)[C@@H](Cc1cnc[nH]1)NC(=O)[C@H](Cc1ccccc1)NC(=O)[C@@H](Cc1ccccc1)NC(=O)[C@@H](N)Cc1ccc(O)cc1)C(N)=O	none (no result: Pf growth 96h, NS1 inh, SARS PLpro yeast, Pf growth 48h)
Cn1ccnc1Sc1nc2ccccc2nc1NS(=O)(=O)c1ccccc1	Pf growth 96h inconclusive, Shiga toxin inh 103, Pf growth 48h inconclusive, CHX counter 56
Cc1ccc(S(=O)(=O)Cn2nnnc2CN(Cc2ccco2)Cc2cccs2)cc1	Pf growth 48h 10µM
O=C(COC(=O)c1ccccc1O)NC(=O)NCc1ccccc1	none (no result: NS1 inh, Shiga toxin inh, CHX counter)
Cc1ccc(NC(=O)C2C3C=CC4(O3)C2C(=O)N(CCCN2CCCC(C)C2)C4C(=O)NC2CCCCC2)cc1 (stereo not given)	Pf growth 48h inconclusive
COc1ccc(C2C(C(=O)c3sc(C)nc3C)=C(O)C(=O)N2CCCn2ccnc2)cc1 (stereo not given)	none (no result: Pf growth 96h, SARS PLpro yeast, Shiga toxin inh, Pf growth 48h, CHX counter)
CC1=C(C#N)C(c2ccccc2)C2=C(N1)c1ccccc1C2=O (stereo not given)	Pf growth 96h 15µM, Pf growth 48h inconclusive
COC(=O)N/N=C/c1ccc(-c2ccccc2Cl)o1	Shiga toxin inh 41, CHX counter 41
O=C(Nc1ccc(Cl)cc1)N1CCC(c2nc(-c3ccc(F)cc3)no2)CC1	Shiga toxin inh 53.1, Pf growth 48h inconclusive, CHX counter 34.7
O=C(Nc1ccc(NC(=O)C2CC2)nc1)c1ccccc1F	Shiga toxin inh 79.1, CHX counter 24.2
CCC(CC)c1nnc(NC(=O)C2COc3ccccc3O2)s1 (stereo not given)	Shiga toxin inh 67, CHX counter 36
Fc1ccccc1OCCn1c(=S)[nH]c2ccccc21	Pf growth 96h inconclusive, SARS PLpro yeast inconclusive, Shiga toxin inh 27.8, CHX counter 24.2
CCc1ccc(N(CC(=O)NC2CCCC2)C(=O)CCC(=O)Nc2ccccn2)cc1	Pf growth 48h inconclusive
CCNC(=O)NC(=O)COC(=O)CCCc1nc2ccccc2s1	none (no result: NS1 inh)
Cc1cc(O)c(/C=N/Nc2ccccc2Cl)c(=O)o1	Pf growth 48h inconclusive, CHX counter 22.1
Cc1ccc(Cl)cc1NC(=O)C1CCCCC1C(=O)O (stereo not given)	none
CCCc1nnc(SCC(=O)N2CCCCC2C)n1CCOC (stereo not given)	Pf growth 96h inconclusive
O=C(c1cc2nc(C3CC3)cc(C(F)F)n2n1)N1CCOCC1	Shiga toxin inh 32
Oc1ccc(-c2csc(Nc3ccccn3)n2)cc1O	NS1 inh inconclusive, Shiga toxin inh 100, CHX counter 43
CCCCC(O)(c1ccccc1)C(CN1CCOCC1)c1ccccc1 (stereo not given)	Pf growth 48h inconclusive
CCCCn1c(NCc2ccccc2O)nc2ccccc21	Pf growth 48h inconclusive
Cc1cc([N+](=O)[O-])nn1CC(=O)Nc1cnc2ccccc2c1	Pf growth 96h inconclusive (no result: NS1 inh)
CC(=O)Nc1cccc(C(=O)NNC(=O)c2ccc(-n3cnnn3)cc2)c1	none (no result: Pf growth 96h, NS1 inh, Shiga toxin inh, Pf growth 48h, CHX counter)
CC(=O)c1cn(-c2ccc(Cl)cc2)c(=O)[nH]c1=O	Pf growth 96h inconclusive
Cc1ccsc1C(=O)N/N=C/C=C/c1ccccc1[N+](=O)[O-]	Shiga toxin inh 117.4, CHX counter 29.8 (no result: Pf growth 48h)
COC(=O)[C@@H]1CC[C@H](C)[C@@H](c2ccc(C)cc2)N1C(=O)c1ccc(/C=N/O[C@@H](C)c2cn([C@H](CO)Cc3ccccc3)nn2)cc1	Pf growth 96h 4.7µM, Pf growth 48h 3.7µM
COc1ccc(C(=O)OCCCOC(=O)c2ccc(OC)cc2OC)c(OC)c1	none

Screens (PubChem)
